Measurements as given in PubChem BioAssay (EPA / NIEHS).
Inconclusive results are not listed. Activity calls are given as the source filed them. Rule for the calls, unless noted: active = hit-call score of the fitted dose curve at least 0.9, where 1 is the maximum; inactive = score below 0.9.

Columns and labels:
[1] = ACEA_ER_80hr: ACEA Biosciences xCELLigence Real-Time Cell Analysis on Estrogen Receptor Agonism for Proliferation (AID 2282667; active = hit-call score of the fitted dose curve at least 0.9, where 1 is the maximum); conditions: T47D proliferation, impedance (xCELLigence), 80 h
Procedure, shortened: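 Real-time impedance growth kinetics of human T-47D breast cells read 80 h after dosing, gain-of-signal fitted relative to DMSO. Compounds: 1:4 serial series, top final concentration 100 uM, n = 2.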

[2] = ATG_CRE_CIS: Attagene CIS-FACTORIAL HepG2 Assay for human cAMP Responsive Element (CRE) binding protein 3 (AID 2282926); conditions: HepG2 CRE cis-reporter, Attagene multiplexed mRNA; actives raise or lower the signal
Procedure, shortened: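 Multiplexed transcription-unit reporters transfected into HepG2; 24 h dosing; RT-PCR/capillary electrophoresis fluorescence read-out; bidirectional fit vs DMSO.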

[3] = biological target: CCAAT/enhancer-binding protein beta (Homo sapiens) (UniProt P17676); assay: ATG_C_EBP_CIS: Attagene CIS-FACTORIAL HepG2 Assay for human CCAAT/Enhancer Binding Protein (C/EBP) beta (AID 2282927); conditions: HepG2 Attagene cis-factorial transcription factor reporter; actives raise or lower the signal
Procedure, shortened: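 Endogenous C/EBPb-driven reporter transcripts measured in transfected human HepG2 cells at 24 h via RT-PCR and capillary electrophoresis of labelled fragments. Activity fitted in both directions relative to DMSO baseline.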

[4] = ATG_CMV_CIS: Attagene CIS-FACTORIAL HepG2 Assay for human CMV (Internal Marker) (AID 2282928); conditions: HepG2 CMV promoter reporter, transcription factor profiling; actives raise or lower the signal;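 note: endpoint acts as a background internal control marker rather than a target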
Procedure, shortened: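 After transient transfection of HepG2 with reporter transcription units driven by cis-regulatory promoters, cells receive test chemical for 24 h. Labeled reporter amplicons, digested with HpaI, are sized and quantified by capillary electrophoresis against DMSO.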

[5] = ATG_DR4_LXR_CIS: Attagene CIS-FACTORIAL HepG2 Assay for human Liver X Receptor (LXR), DR4 submotif (AID 2282929); conditions: HepG2 Attagene DR4 cis-reporter, mRNA transcription; actives raise or lower the signal
Procedure, shortened: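 Measures endogenous transcription factor activity via a DR4-driven reporter transcript in human HepG2 cells. Compounds incubated 24 h; mRNA quantified by RT-PCR and capillary electrophoresis, analysed as gain or loss of signal versus DMSO.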

[6] = biological target: Aryl hydrocarbon receptor (Homo sapiens) (UniProt P35869); assay: ATG_Ahr_CIS: Attagene CIS-FACTORIAL HepG2 Assay for human Aryl Hydrocarbon Receptor (Ahr) (AID 2282930); conditions: HepG2 AhR cis-factorial reporter transcription; actives raise or lower the signal
Procedure, shortened: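 Reporter mRNA levels, quantified by RT-PCR and fluorescent capillary electrophoresis, reflect endogenous AhR transcriptional activity in HepG2 cells carrying transfected cis-promoter reporter constructs. Readout at 24 h post-dose; gain or loss fitted against DMSO baseline.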

[7] = ATG_AP_1_CIS: Attagene CIS-FACTORIAL HepG2 Assay for human Activator Protein 1 (AP-1) (AID 2282931); conditions: HepG2 Attagene cis-factorial AP-1 reporter mRNA; actives raise or lower the signal
Procedure, shortened: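 Bidirectional concentration-response fitting against DMSO controls. Underlying signal: reporter mRNA from cis-promoter constructs in transiently transfected HepG2, measured after 24 h by RT-PCR and capillary electrophoresis.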

[8] = ATG_AP_2_CIS: Attagene CIS-FACTORIAL HepG2 Assay for human Activator Protein 2 (AP-2) (AID 2282932); conditions: HepG2 AP-2 cis-reporter, Attagene transcription factor profiling; actives raise or lower the signal
Procedure, shortened: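 HepG2, transient MRTU transfection, cis-regulated reporters; 24 h compound exposure; RNA isolated, RT-PCR, 6-FAM labelling, HpaI digest, CE fluorescence. DMSO = negative control/baseline, bidirectional fit.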

[9] = ATG_BRE_CIS: Attagene CIS-FACTORIAL HepG2 Assay for human Bone Morphogenetic Protein (BMP) Response Element (BRE) (AID 2282933); conditions: HepG2 BMP response element reporter, Attagene transcription factor profiling; actives raise or lower the signal
Procedure, shortened: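 Endogenous transcription factor activity read in transiently transfected HepG2 cells after 24 h chemical exposure. Bidirectional curve fitting against DMSO; readout is reporter transcript level by RT-PCR with capillary electrophoresis of labelled products.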

[10] = biological target: Retinoic acid receptor alpha (Homo sapiens) (UniProt P10276); assay: ATG_DR5_RAR_CIS: Attagene CIS-FACTORIAL HepG2 Assay for human Retinoic Acid Receptor Alpha (RARE), DR5 submotif (AID 2282934); conditions: HepG2 Attagene cis-factorial RARE DR5 reporter, mRNA; actives raise or lower the signal;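 for AC50: reporter responds to endogenous RAR alpha beta and gamma in HepG2 not RARA alone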
Procedure, shortened: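 Reporter transcripts from a DR5-regulated unit, measured via RT-PCR plus capillary electrophoresis, reflect endogenous RAR activity in transiently transfected human HepG2 liver cells. Exposure lasted 24 h; gain or loss of signal scored against DMSO.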

[11] = biological target: Transcription factor E2F1 (Homo sapiens) (UniProt Q01094); assay: ATG_E2F_CIS: Attagene CIS-FACTORIAL HepG2 Assay for human E2F Transcription Factor 1 (AID 2282935); conditions: HepG2 Attagene cis-reporter, E2F reporter RNA transcripts; actives raise or lower the signal
Procedure, shortened: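 Cis-element reporter mRNA induction in transiently transfected HepG2, 24 h exposure. Activity fitted in both directions relative to DMSO negative control.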

[12] = ATG_E_Box_CIS: Attagene CIS-FACTORIAL HepG2 Assay for human Enhancer Box (E-box) (AID 2282936); conditions: HepG2 E-box cis-reporter transcription, actives raise or lower the signal
Procedure, shortened: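 Cells: HepG2 (human liver), transient MRTU transfection. Exposure 24 h. RNA → oligo(dT) RT → PCR → 6-FAM label → HpaI → CE. Activity fitted both directions relative to DMSO.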

[13] = ATG_M_61_CIS: Attagene CIS-FACTORIAL HepG2 Assay for M61 Transcription Factor (Internal Marker) (AID 2282937); conditions: HepG2 Attagene CIS-FACTORIAL M61 internal marker reporter; actives raise or lower the signal
Procedure, shortened: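 Fluorescence from labelled cDNA fragments, separated by capillary electrophoresis, quantifies reporter induction. HepG2 cells bearing transiently transfected cis-promoter MRTUs were incubated with test chemical for 24 h; DMSO defined baseline for gain/loss fitting.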

[14] = ATG_EGR_CIS: Attagene CIS-FACTORIAL HepG2 Assay for human Early Growth Response 1 (EGR1) (AID 2282938); conditions: HepG2 Attagene CIS-FACTORIAL EGR reporter mRNA; actives raise or lower the signal
Procedure, shortened: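 Cell-based multiplex transcription assay: HepG2 carrying transfected cis-element reporter units, 24 h chemical treatment. Fluorescence from capillary electrophoresis of RT-PCR products gives mRNA levels; fitting is bidirectional relative to DMSO.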

[15] = ATG_M_19_CIS: Attagene CIS-FACTORIAL HepG2 Assay for M19 Transcription Factor (Internal Marker) (AID 2282939); conditions: HepG2 Attagene CIS-FACTORIAL M19 internal marker reporter; actives raise or lower the signal
Procedure, shortened: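 Internal marker readout, fitted in both directions against DMSO, from HepG2 cells carrying transfected cis-element reporter constructs; RT-PCR and capillary electrophoresis of reporter mRNA after 24 h exposure.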

[16] = ATG_ERE_CIS: Attagene CIS-FACTORIAL HepG2 Assay for Estrogen Response Element (ERE) (AID 2282940); conditions: HepG2 ERE cis-reporter, Attagene RNA transcript; actives raise or lower the signal
Procedure, shortened: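 After 24 h compound treatment, RNA from transfected HepG2 cells was reverse-transcribed, reporter cDNA PCR-amplified, FAM-labelled, HpaI-cut and resolved by capillary electrophoresis. ERE-driven cis reporter transcripts reflect endogenous factors; gain or loss scored against DMSO.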

[17] = ATG_Ets_CIS: Attagene CIS-FACTORIAL HepG2 Assay for human Erythroblast Transformation Specific (ETS) (AID 2282941); conditions: HepG2 ETS cis-reporter transcription, actives raise or lower the signal
Procedure, shortened: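 Human HepG2 hepatoma cells were transiently transfected with promoter-driven reporter constructs and treated for 24 hours. Reporter transcripts were quantified by RT-PCR with fluorescent primer extension; bidirectional curve fitting used DMSO as reference.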

[18] = ATG_GATA_CIS: Attagene CIS-FACTORIAL HepG2 Assay for human GATA Binding Protein (AID 2282944); conditions: HepG2 GATA cis-element reporter, Attagene multiplex mRNA; actives raise or lower the signal
Procedure, shortened: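 Reporter transcripts from a GATA cis-regulated unit, among multiplexed reporters in transfected HepG2 cells, were measured by RT-PCR with capillary electrophoresis after 24 h dosing. Induction or loss scored relative to DMSO.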

[19] = biological target: Hepatocyte nuclear factor 3-beta (Homo sapiens) (UniProt Q9Y261); assay: ATG_FoxA2_CIS: Attagene CIS-FACTORIAL HepG2 Assay for human Forkhead box A2 (FOXA2) (AID 2282942); conditions: HepG2 cis-reporter transcription factor activity, 24 h; actives raise or lower the signal
Procedure, shortened: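 In transiently transfected human HepG2 cells, promoter-driven reporter mRNA levels after 24 h chemical exposure are determined via RT-PCR with capillary electrophoresis. DMSO serves as baseline for bidirectional fitting.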

[20] = ATG_FoxO_CIS: Attagene CIS-FACTORIAL HepG2 Assay for human Forkhead box O (FoxO) (AID 2282943); conditions: HepG2 Attagene cis-reporter, FoxO element, mRNA; actives raise or lower the signal
Procedure, shortened: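 Endogenous transcription factor activity read from multiplexed cis-promoter reporter transcripts in transiently transfected HepG2, 24 h after dosing. Reporter RNA measured via RT-PCR plus capillary electrophoresis of FAM-labeled products; gain or loss relative to DMSO.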

Measured: AC50

CCAAT/enhancer-binding protein beta (Homo sapiens), sequence (P17676 whole entry, looked up, the tested form may be a part): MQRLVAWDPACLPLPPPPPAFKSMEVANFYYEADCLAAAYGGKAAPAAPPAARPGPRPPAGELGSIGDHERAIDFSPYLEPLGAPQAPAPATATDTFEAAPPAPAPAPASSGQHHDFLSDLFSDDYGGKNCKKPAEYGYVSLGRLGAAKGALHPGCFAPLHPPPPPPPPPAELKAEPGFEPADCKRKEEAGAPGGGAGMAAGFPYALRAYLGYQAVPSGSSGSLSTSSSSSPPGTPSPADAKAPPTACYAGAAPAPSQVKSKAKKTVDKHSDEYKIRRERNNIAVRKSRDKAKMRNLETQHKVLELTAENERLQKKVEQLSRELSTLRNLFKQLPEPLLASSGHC
Aryl hydrocarbon receptor (Homo sapiens), sequence (P35869 whole entry, looked up): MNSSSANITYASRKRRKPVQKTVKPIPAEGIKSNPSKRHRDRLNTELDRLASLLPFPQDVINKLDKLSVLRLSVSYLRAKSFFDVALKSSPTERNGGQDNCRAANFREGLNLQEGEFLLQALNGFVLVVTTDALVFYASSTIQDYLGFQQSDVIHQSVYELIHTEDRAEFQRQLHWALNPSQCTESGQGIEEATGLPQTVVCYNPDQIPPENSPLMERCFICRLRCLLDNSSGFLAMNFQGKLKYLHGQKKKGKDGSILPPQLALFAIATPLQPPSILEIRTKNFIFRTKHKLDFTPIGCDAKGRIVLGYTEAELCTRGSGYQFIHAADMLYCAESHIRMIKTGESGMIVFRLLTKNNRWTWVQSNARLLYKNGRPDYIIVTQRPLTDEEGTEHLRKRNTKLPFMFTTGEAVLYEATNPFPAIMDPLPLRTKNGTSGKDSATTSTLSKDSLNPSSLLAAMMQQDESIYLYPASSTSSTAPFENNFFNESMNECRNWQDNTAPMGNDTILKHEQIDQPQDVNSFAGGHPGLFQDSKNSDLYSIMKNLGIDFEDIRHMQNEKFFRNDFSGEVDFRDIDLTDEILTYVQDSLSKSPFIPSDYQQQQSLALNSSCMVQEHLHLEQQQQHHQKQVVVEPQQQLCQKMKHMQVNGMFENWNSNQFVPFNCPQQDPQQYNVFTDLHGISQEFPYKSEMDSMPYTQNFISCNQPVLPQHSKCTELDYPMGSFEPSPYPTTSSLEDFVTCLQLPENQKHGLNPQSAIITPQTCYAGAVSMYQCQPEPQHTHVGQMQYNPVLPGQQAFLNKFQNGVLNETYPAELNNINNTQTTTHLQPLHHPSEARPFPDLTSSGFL
Transcription factor E2F1 (Homo sapiens), sequence (Q01094 whole entry, looked up): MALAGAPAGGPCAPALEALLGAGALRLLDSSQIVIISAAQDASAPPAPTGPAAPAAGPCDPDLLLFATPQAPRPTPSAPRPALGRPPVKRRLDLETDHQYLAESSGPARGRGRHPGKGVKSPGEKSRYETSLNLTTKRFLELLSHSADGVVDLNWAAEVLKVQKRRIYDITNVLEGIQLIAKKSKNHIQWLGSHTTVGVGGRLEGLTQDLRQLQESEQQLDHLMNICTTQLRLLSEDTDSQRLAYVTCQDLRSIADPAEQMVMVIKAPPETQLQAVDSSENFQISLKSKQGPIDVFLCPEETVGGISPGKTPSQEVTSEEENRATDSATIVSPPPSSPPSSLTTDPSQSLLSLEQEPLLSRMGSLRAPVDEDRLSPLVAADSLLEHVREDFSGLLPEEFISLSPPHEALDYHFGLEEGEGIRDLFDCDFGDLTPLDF
Hepatocyte nuclear factor 3-beta (Homo sapiens), sequence (Q9Y261 whole entry, looked up): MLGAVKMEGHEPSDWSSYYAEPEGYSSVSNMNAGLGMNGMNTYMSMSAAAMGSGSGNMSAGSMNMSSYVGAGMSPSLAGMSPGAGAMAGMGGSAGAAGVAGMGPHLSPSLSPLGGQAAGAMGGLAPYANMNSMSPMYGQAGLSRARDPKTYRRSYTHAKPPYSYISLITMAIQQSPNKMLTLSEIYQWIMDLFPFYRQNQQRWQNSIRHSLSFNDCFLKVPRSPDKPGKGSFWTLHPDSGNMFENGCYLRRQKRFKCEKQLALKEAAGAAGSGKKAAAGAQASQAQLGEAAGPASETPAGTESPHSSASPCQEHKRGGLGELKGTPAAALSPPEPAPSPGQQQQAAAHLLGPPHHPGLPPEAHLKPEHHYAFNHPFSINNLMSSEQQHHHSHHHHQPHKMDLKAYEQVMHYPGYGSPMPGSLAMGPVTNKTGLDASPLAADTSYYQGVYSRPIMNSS
Retinoic acid receptor alpha (Homo sapiens), sequence (P10276 whole entry, looked up): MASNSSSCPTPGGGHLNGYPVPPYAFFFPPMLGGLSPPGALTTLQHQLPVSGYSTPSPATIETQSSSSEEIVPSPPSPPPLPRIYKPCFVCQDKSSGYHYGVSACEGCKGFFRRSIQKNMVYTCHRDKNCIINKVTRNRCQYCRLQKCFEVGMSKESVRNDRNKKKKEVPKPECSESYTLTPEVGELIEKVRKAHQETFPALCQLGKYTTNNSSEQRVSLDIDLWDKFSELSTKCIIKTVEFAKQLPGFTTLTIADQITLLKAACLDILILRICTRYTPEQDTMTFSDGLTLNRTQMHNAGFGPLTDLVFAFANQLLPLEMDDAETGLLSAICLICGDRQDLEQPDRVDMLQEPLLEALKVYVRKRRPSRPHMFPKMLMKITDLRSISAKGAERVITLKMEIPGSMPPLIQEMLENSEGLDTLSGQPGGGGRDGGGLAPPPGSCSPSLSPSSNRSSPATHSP

CCCCCCCCCCCCCC[P+](CCCC)(CCCC)CCCC
active: [1] 0.0203 µM | [2] 0.758 µM | [9] 0.745 µM
not listed: [19] | [20]
inactive: all other assays above

OCCCc1cccnc1
inactive: all assays above

CCc1cc(Cc2cc(CC)c(N)c(CC)c2)cc(CC)c1N
active: [2] 33.4 µM | [4] 6.64 µM | [5] 24.2 µM | [7] 23.6 µM | [10] 2.96 µM | [11] 54.4 µM | [12] 9.07 µM | [19] 33.4 µM | [20] 58.8 µM
inactive: all other assays above

CCCCCCCCCCCC(=O)Cl
active: [5] 163 µM | [7] 82.8 µM | [10] 65.6 µM
inactive: all other assays above

CCCCC(CC)COC(=O)c1ccc(N(C)C)cc1 (centres undefined)
active: [4] 53.9 µM | [5] 64.7 µM | [7] 61.7 µM | [9] 46.7 µM | [16] 9.36 µM
inactive: all other assays above

CC(C)OC(=O)COc1ccc(Cl)cc1Cl
inactive: all assays above

OCC1CCCO1 (centres undefined)
not listed: [19]
inactive: all other assays above

CCCCCC/C=C/CCCCCCCC(=O)O
not listed: [19]
inactive: all other assays above

COC(=O)c1ccc(C=O)cc1
active: [6] 105 µM
not listed: [19]
inactive: all other assays above

O=S(=O)(O)CCC(F)(F)C(F)(F)C(F)(F)C(F)(F)C(F)(F)C(F)(F)C(F)(F)C(F)(F)F
not listed: [6] | [19]
inactive: all other assays above

CCCCCCCC/C=C\CCCCCCCC(=O)OCC(O)CO (centres undefined)
active: [7] 100 µM | [10] 20.5 µM
not listed: [6]
inactive: all other assays above

O=C(c1ccccc1)c1ccc(O)cc1O
active: [1] 1.88 µM | [4] 123 µM | [16] 1.72 µM
not listed: [10] | [20]
inactive: all other assays above

Cc1ccc(O)cn1
not listed: [5] | [10] | [12] | [20]
inactive: all other assays above

O=C1OC(=O)c2ccc3c4c(ccc1c24)C(=O)OC3=O
active: [1] 0.0537 µM
not listed: [5] | [10]
inactive: all other assays above
